The list is not random: actives were taken first. Their share in the collection is about 0.78%.
GLS inh = qHTS for Inhibitors of Glutaminase (GLS) | Glutaminase kidney isoform, mitochondrial (Homo sapiens), O94925 | GLS enzymatic activity, qHTS titration | Potency, µM (top dose mostly 45.5 µM), for inactives: top-dose activity change, negative = inhibition, hits mostly inhibitors | actives 0.21% (n = 410,000); further: potency means the concentration at half of the fitted maximal effect; on the % scale 0 is the no-effect control and ±100 the full control effect
Target sequence (O94925 whole entry, looked up, canonical isoform): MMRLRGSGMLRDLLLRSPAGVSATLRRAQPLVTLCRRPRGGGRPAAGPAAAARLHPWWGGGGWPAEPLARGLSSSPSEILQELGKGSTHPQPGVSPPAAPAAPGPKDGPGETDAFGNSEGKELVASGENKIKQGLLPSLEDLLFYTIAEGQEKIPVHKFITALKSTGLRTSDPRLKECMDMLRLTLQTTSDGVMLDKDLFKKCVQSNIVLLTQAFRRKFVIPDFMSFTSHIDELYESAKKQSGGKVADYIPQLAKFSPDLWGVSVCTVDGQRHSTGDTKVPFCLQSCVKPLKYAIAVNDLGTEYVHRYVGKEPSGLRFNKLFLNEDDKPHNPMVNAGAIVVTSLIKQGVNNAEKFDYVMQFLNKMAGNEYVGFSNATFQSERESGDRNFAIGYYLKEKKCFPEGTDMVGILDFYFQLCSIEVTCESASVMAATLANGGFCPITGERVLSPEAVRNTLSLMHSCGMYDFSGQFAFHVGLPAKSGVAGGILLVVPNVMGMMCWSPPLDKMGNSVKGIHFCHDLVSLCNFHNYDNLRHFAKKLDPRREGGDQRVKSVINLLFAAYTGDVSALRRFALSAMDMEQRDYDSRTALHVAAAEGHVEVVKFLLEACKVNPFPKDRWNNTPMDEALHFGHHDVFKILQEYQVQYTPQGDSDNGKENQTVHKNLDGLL
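hKGA in 45 mM KH2PO4 pH 8.2, 0.02% Tween-20 with pin-transferred compounds; 1 mM L-glutamine (stock) plus glutamate oxidase/HRP/Amplex Red coupling added. Fluorescence read initially and after 30 min at RT.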
CCT modulator = High-Throughput Screening for Modulators of Cytosolic Chaperonin Activity | purified chaperonin ATPase assay, HTRF ADP detection, 30 min | activity change, % (no concentration beside the values), hits read low | actives 0.3% (n = 360,000); in the data active means activity change below about -30%; further: on the % scale 0 is the no-effect control and ±100 the full control effect
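Nucleotide hydrolysis assay: TRiC at 20–40 nM final (set by batch activity) with 10 uM ATP, 30 min at 37 °C, in presence of 76 uM compound. Detection by competitive ADP HTRF, 30 min ambient.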
PI4K2A block = qHTS for small molecular inhibitors of PI4K2A. Phosphatidylinositol 4-kinase type 2-alpha (Homo sapiens), Q9BTU6. purified PI4K2A, ADP-Glo luminescence, 1 h; stronger effect = lower value. activity change, negative = inhibition, % at 76.9 µM. actives 0.13% (n = 420,000). AID 1346378, 2018; in the data active means activity change below about -50%; inconclusive means mostly about -30% to -49%;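 further: -100% = wells without enzyme as full effect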
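ADP-Glo luminescence measured ADP generated by PI4K2A enzyme (4 ug/mL before mixing) with 1.2 mM PI substrate (pre-mix) and 300 microM ATP (pre-mix). Tris pH7.5 buffer with MgCl2, Triton X-100; 1 h reaction at ambient temperature.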
PGK inhibitor = qHTS Assay to Find Inhibitors of Phosphoglycerate Kinase; actives 0.043% (n = 380,000); Phosphoglycerate kinase, glycosomal (Trypanosoma brucei brucei), P07378; Potency, µM (doses to about 57.5 µM), for the others: top-dose activity change, negative = inhibition, usual class: inhibitors; PGK/GAPDH coupled, Kinase-Glo luminescence, 60 min; AID 602233, 2012; further: potency means the concentration at half of the fitted maximal effect; on the % scale 0 is the no-effect control and ±100 the full control effect; nearly all actives have a fitted effect of over 60% in size
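Recombinant glycosomal PGK reaction used 1,3-bisphosphoglycerate generated in-well by GAPDH (100nM final) in 100mM TEA pH 7.6, 5mM MgCl2, 0.01% Tween-20. After 60 minutes at room temperature, ATP was read by Kinase-Glo Plus luminescence end-point.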
PINK1 modulator = A Quantitative High throughput Screen to Identify Chemical Modulators of PINK1 Expression; PINK1 immunofluorescence, high-content cytometry, 24 h; Potency, µM (titrated, usually from 76.6 µM), without a hit: at the highest dose activation (PINK1 increase), hits mostly activators; actives 0.2% (n = 410,000); AID 624263, 2012; active means well fitted activation curve with a large enough effect; inconclusive means small, poorly fitted or top-dose-only effect; cell line not stated here; further: potency means the concentration at half of the fitted maximal effect; % of control where 0% means no effect; nearly all actives have a fitted effect of over 65% in size
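Stable cell line, 250 cells/well, 12 h attachment; compounds pinned at 5 concentrations, 24 h; CCCP control. Fixed with nuclear dye, primary antibodies 12 h at 10 degrees C, secondary plus cell stain; laser-scanning cytometer read.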
* = called active by the depositor; i = inactive; ? = inconclusive; · = not tested or not shown. Unless noted, the call rests on the fitted dose curve; in most records, active means well fitted curve in the direction sought with a large enough effect; inconclusive means small, poorly fitted or top-dose-only effect, or another doubt; inactive means no such curve, though single readings can be large; an effect the other way counts as inactive or inconclusive.

SMILES	GLS inh	CCT modulator	PI4K2A block	PGK inhibitor	PINK1 modulator
CC1(c2nnc(-c3ccncc3)o2)CC(c2ccc([N+](=O)[O-])cc2)=NO1 (centres undefined)	6%	-62*	0	6%	-1%
CN(C)c1ccc(NC(=O)COC(=O)c2cc(Cl)ccc2[N+](=O)[O-])cc1	28%	-90*	-12	-9%	-1%
COc1ccc(O)c(CN2CCC3(CCC(CNC(=O)c4ccco4)O3)CC2)c1 (centres undefined)	·	·	·	·	0%
COc1ccc(CNC(=S)NNC(=O)c2cc3ccccc3o2)cc1	0%	-4	1	0%	0%
CC(C)n1nc(C(=O)Nc2ccc(-n3cnnn3)cc2)c2ccccc2c1=O	-27%	-31*	-6	-2%	12%
CCn1c(SCC(=O)N2CCN(c3ccccc3)CC2)nnc1-c1cc2cc(Cl)ccc2o1	11%	-2	-1	-3%	11µM*
CCc1ccc(OCC(=O)Nc2cc3oc4ccccc4c3cc2OC)c(Br)c1	-4%	·	4	-3%	3%
Cc1cccc(NCc2ccc(O)c3ncccc23)c1C	-24%	1	0	-1%	16µM*
CC(=O)C(C(C)=O)c1c(Cl)c(O)c(O)c2c(C(=O)c3ccccc3)coc12	40%	-1	-13	3%	16µM*
Cc1cc(=O)oc2cc(O[C@@H]3SC[C@@H](O)[C@H](O)[C@H]3O)ccc12	·	·	0	·	·
Cc1cccc(CNc2ncnc3ccc(-c4ccc5c(c4)OCCO5)cc23)c1	2%	·	1	i	22µM*
COC(=O)C1CCCCN1Cc1nc(N(C)C)c2ccccc2n1 (centres undefined)	·	·	·	·	-1%
c1cc(N2CCOCC2)ccc1-c1ccc2nncn2c1	26%	1	-4	·	-1%
Nc1cc(-c2ccncc2)c[nH]c1=O	26%	2	-55*	-1%	0%
Cc1ccc(NCc2ccc(O)c3ncccc23)cc1C	1%	0	5	-7%	?
CC(NC(=O)c1cc(F)ccc1F)c1nnc2n1CCN(Cc1ccco1)CC2 (centres undefined)	·	·	·	·	1%
O=C(N/N=C/c1ccc(O)c(O)c1)c1cccc(S(=O)(=O)N2CCCC2)c1	11µM*	0	-5	-9%	2%
CCOC(=O)CN1N=C(/C=C/c2ccccc2)CCC1=O	-9%	-48*	-4	-9%	-2%
NS(=O)(=O)c1ccc(-c2ccc(/C=N/NC(=O)c3ccc([N+](=O)[O-])cc3)o2)cc1	-2%	-1	-2	-3%	40µM*
COc1ccc2cc3cc(C(=O)NCc4ccccc4OC)oc3nc2c1	-10%	·	2	0%	4%
C=C(C)C(=O)Nc1cccc(C2=NOC3(C2)C[C@H](C(N)=O)N(C(=O)CC)C3)c1 (some centres undefined)	-3%	-3	-14	5.6µM*	?
O=C(Nc1ccc(Cl)cc1C(F)(F)F)c1cc(S(=O)(=O)NCc2ccccc2)ccc1F	-7%	·	-1	-9%	0%
COc1cccc(CN2C(=O)NC(C)(C3CCN(Cc4ccc(C)o4)CC3)C2=O)c1OC (centres undefined)	·	·	·	·	0%
CC1(C(=O)O)CC(C)(C(=O)O)CC(C)(C(=O)O)C1 (centres undefined)	6%	-2	-3	0%	0%
COc1cc(N/N=C/c2ccc(N(C)C)cc2)ncn1	9%	-1	-53*	-5%	1%
COC(=O)c1c(OCCN2CCCCC2)cc(=O)n2c1CCN(Cc1cccc3nccnc13)CC2	·	·	·	·	0%
Cc1nc2scc(-c3ccccc3)c2c(=O)n1N	-1%	-2	8	-1%	-2%
C/C(=N/Nc1ccc(C(=O)O)cc1)c1ccc2c(c1)Nc1ccccc1S2	12%	0	-4	-4%	0%
C#CCOCCOCCOCCNc1nc(N2CCN(C(=O)CCCCCCCCCCNC(=O)[C@H]([C@@H](C)CC)n3cc(CCCCN=C(N)N)nn3)CC2)nc(N2CCN(C(=O)CCCCCCCCCCNC(=O)[C@H](CCCCN)n3cc(C)nn3)CC2)n1	16µM*	-1	-2	16%	8%
COc1ccc(NC(=O)c2cccnc2NCCc2ccccc2)cc1	1%	-3	2	-8%	?

Screens deposited in PubChem by National Center for Advancing Translational Sciences (NCATS).
